This note sets out measurements from PubChem BioAssay (Tox21).

Values joined by “and” are separate entries in the source; they are usually repeats but may differ in a detail not shown here. Equal entries are not always repeated. Results filed as inconclusive are left out. Entries that show only a call come without a potency. Active and inactive are the calls of the source. Calls follow the shape of the dose curve; as a rule, active = well fitted inhibition curve with a large enough effect in the repeat runs; inconclusive = weak or mixed curves; inactive = flat fitted curve, though single readings scatter.
Potency is read from the fitted curve at half-maximal effect.

The experiment in a line: qHTS assay to identify small molecule HDAC inhibitors (AID 1259364). Also: nearly all actives have a fitted effect of over 45% in size. The note with it: HCT-116 HDAC-Glo I/II luminescence, 2 h; series mostly up to 92.4 µM. From the text:
U.S. Tox21 Program National Center for Advancing Translational Sciences [NCATS] NIH Chemical Genomics Center [NCGC] U.S. Environmental Protection Agency [EPA] National Institutes of Environmental Health Sciences [NIEHS] National Toxicology Program [NTP] U.S. Food and Drug Administration [FDA] Tox21 Assay Overview: Histone deacetylases (HDACs) are a group of epigenetic enzymes that regulate gene expression by histone deacetylation. HDACs are capable of introducing epigenetic modifications and such aberrations contribute to the onset and progression of several human diseases, thus making HDACs a popular therapeutic target. For identifying endogenous class I/II HDAC inhibitors a homogenous, luminogenic HDAC I/II cell based assay was used to measure the relative activity of class I and II HDACs from cells. Wild type HCT-116 cells were used to screen Tox21 libraries for identifying class I/II HDAC inhibitors.
Tox21 Assay Protocol Summary: HCT-116 cells were dispensed at 1,500 per well in 5uL of culture medium into white solid bottom 1536-well plates (Greiner Bio-One, Monroe, NC) using a Multidrop Combi (Thermo Scientific, Waltham, MA) dispenser. The assay plates were incubated at 37 C and 5% CO2 for an overnight, and then 23nL of compounds dissolved in DMSO and positive control were transferred using a Pintool station (Wako, San Diego, CA). The assay plates were incubated at 37C and 5% CO2 for 2hr. After compound treatment, 4uL of HDAC-Glo reagent (Promega Corporation, Madison, WI) was added to each well of the assay plates using Flying Reagent Dispenser (FRD, Aurora Discovery, San Diego, CA) and incubated the assay plates at room temperature for 30min. The luminescence signal was quantified using a ViewLux plate reader (Perkin Elmer, Shelton, CT).
Background: In qHTS, concentration-response curves come from the screen itself.
On to `ClCBr`, for which the Potency result was “inactive”.
Turning to `Nc1nc(N)nc(Cl)n1`, the Potency result is “inactive”.
Under `CN1C2CCC(C)(C)C1CC(OC(=O)C(O)(c1cccs1)c1cccs1)C2` (stereo not given) stands “inactive”.
Under `CCC[CH2][Sn]([CH2]CCC)([CH2]CCC)[CH2]CCC` stands “inactive”; under `CC(C)(C)c1ccc(OP(=O)(Oc2ccccc2)Oc2ccccc2)cc1`, “inactive”.
`Cc1c([N+](=O)[O-])cc2c(c1[N+](=O)[O-])C(C)(C)CC2(C)C`: the Potency entry is “inactive”.
For the compound `CN=C=O`, the Potency entry was “inactive”.
The same measure for `CO/N=C(/C1=NOCCO1)c1ccccc1Oc1ncnc(Oc2ccccc2Cl)c1F`: “inactive”; for `CC[N+]1(CC)CCC(OC(=O)C(O)(c2ccccc2)c2ccccc2)C1` (stereo not given): “inactive”.
Under `CCC(C)Br` (stereo not given) stands “inactive”; under `[O-][Cl+3]([O-])([O-])O`, “inactive”.
The same measure for `CCN(CC)CCc1c[nH]c2ccccc12`: “inactive”; for `CCCCCCC[CH2][Sn]([Cl])([Cl])[CH2]CCCCCCC`: “inactive”.
Consider `CC(C)NCC(O)c1ccccc1Cl` (stereo not given), for which the Potency entry was “inactive”.
Under `N#Cc1sc2c(=O)c3ccccc3c(=O)c=2sc1C#N` stands 27.3 µM (active).
In the case of `CN1C(=O)[C@@H](NC(=O)c2cc3ccccc3[nH]2)N=C(c2ccccc2)c2ccccc21`, the Potency result was “inactive”.
The same measure for `CC(=O)O.CC(=O)O.CC(=O)O.CC(=O)O.CC(=O)O.CC(=O)O.CC(=O)O.O.O.[Cr].[Cr].[Cr]`: “inactive”.
With `COC(=O)c1cc(Oc2ccc(Cl)cc2Cl)ccc1[N+](=O)[O-]`, the Potency result is “inactive”.
The same measure for `O=c1c2ccccc2c(=O)c2c1cc(Cl)c1[nH]c3c([nH]c12)c(Cl)cc1c(=O)c2ccccc2c(=O)c13`: “inactive”.
Take `Nc1nc(N)c(N)c(N)n1`: the Potency entry is “inactive”.
In the case of `CCCCc1ccccc1`, the Potency result was “inactive”.
Under `COP(=S)(NC(C)C)Oc1ccc(C)cc1[N+](=O)[O-]` (stereo not given) stands “inactive”; under `O=C(NC(=O)c1c(F)cccc1F)Nc1ccc(Oc2ccc(C(F)(F)F)cc2Cl)cc1F`, “inactive”.
The same measure for `ClC1=C(Cl)[C@]2(Cl)[C@H]3[C@H]([C@@H]4C=C[C@H]3C4)[C@@]1(Cl)C2(Cl)Cl`: “inactive”; for `COP(=O)(OC)Oc1ccc([N+](=O)[O-])cc1`: “inactive”; for `CC(C)c1c(CN(C)C(C)Cc2ccccc2)n(C)n(-c2ccccc2)c1=O` (stereo not given): “inactive”.
The same measure for `CCn1cc[n+](C)c1` (tested in a mixture with another compound): “inactive”.
Turning to `CC(C)N(C(=O)SC/C(Cl)=C/Cl)C(C)C`, the Potency result was “inactive”.
Under `O=NN(CCO)CCO` stands “inactive”; under `COc1c2c(cc3c1OCO3)CCN(C)C2`, “inactive”.
Take `COc1ccc2c3c1O[C@H]1[C@H](O)CC[C@H]4[C@@H](C2)N(C)CC[C@@]341`: the Potency result was “inactive”.
The same measure for `CN1[C@@H]2CC[C@H]1CC(O)C2` (stereo not given in full): “inactive”; for `Oc1ccc2[nH]cc(CCCCN3CC=C(c4ccccc4)CC3)c2c1`: “inactive”.
Regarding `c1ccc(N=NNc2ccccc2)cc1`, the Potency is 15.9 µM (active) and 24.3 µM (active).
The same measure for `CCC1COC(Cn2cncn2)(c2ccc(Cl)cc2Cl)O1` (stereo not given): “inactive”; for `O=[N+]([O-])c1ccc(CCl)cc1`: “inactive”; for `CC(=O)[O-].CC(=O)[O-].O.O.O.[Pb+2]`: “inactive”.
Take `N#CCCl`: the Potency entry was “inactive”.
For the compound `O=[N+]([O-])c1cccc2cccc([N+](=O)[O-])c12`, the Potency entry is “inactive”.
As to `CO/N=C(\C(=O)OC)c1ccccc1CO/N=C(\C)c1cccc(C(F)(F)F)c1`, the Potency entry is “inactive”.
